Inconclusive results are not listed. Calls of active or inactive are those of the source. Unless noted, no stated cut-off is given here; in the data, active means response above about 15%; inactive means the rest.
What was measured:
[1] = yeast TOR pathway RPL19A-GFP modulators, primary screen, cell-based, S. cerevisiae, multiplex flow cytometry (AID 1862; in the data active means percent of DMSO control GFP below about 86%;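 further: lower values mimic rapamycin by blocking the RPL19A rise seen in DMSO cells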); settings: S. cerevisiae RPL19A-GFP strain, flow cytometry fluorescence, 3 h; at 10 µM; stronger effect = lower value
[2] = modulators of MEP2-GFP levels in yeast, primary screen, S. cerevisiae, multiplex flow cytometry (AID 1867;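 active means GFP response, as percent of the DMSO control, above the screen-wide mean plus 3 SD, about 139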;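 further: median GFP channel fluorescence of barcode-gated MEP2-GFP cells measured by flow cytometry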); settings: S. cerevisiae MEP2-GFP strain, 3 h, at 10 µM, stronger effect = higher value, 100% means same as DMSO wells
[3] = modulators of CIT2-GFP expression in yeast, primary screen, S. cerevisiae, GFP fusion, multiplex flow cytometry (AID 1870;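 active means percent response above a set limit, the screen-wide mean plus 3 SD, cut at about 130% in these data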;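 further: barcoded CIT2-GFP strain pooled with four other GFP strains with rapamycin as positive control; median GFP fluorescence per well over plate mean of DMSO wells so 100% = DMSO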); settings: 3 h, at 10 µM, stronger effect = higher value
[4] = modulators of LAP4-GFP expression in yeast, primary screen, S. cerevisiae, multiplex flow cytometry (AID 1873;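 active means GFP signal, as percent of the solvent control, above the screen mean plus 3 SD, about 149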); settings: 3 h, at 10 µM, stronger effect = higher value
[5] = modulators of AGP1-GFP expression in yeast TOR pathway, primary screen, cell-based, multiplex flow cytometry, S. cerevisiae (AID 1887;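 active means GFP signal above the screen-wide mean plus 3 SD, that is over about 124.5% of the solvent control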;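 further: AGP1-GFP fusion strain of S. cerevisiae within a five-strain barcoded multiplex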); settings: 3 h, at 10 µM, stronger effect = higher value
[6] = inhibitors of CD8+ T cell-vesicle binding, pilot screen, LFA-1/ICAM-1 modulator project, MLPCN validation set, flow cytometry (AID 2523;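 active means response below a set limit, under 55% cells CD8-positive and vesicle-bound, and CD8 cells' 90th-percentile brightness under 279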;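 on vesicle binding response: mean PE anti-B7-1 fluorescence of CD8+ cells relative to row control; 100% = QL9-loaded vesicles with DMSO vehicle in the same plate row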); settings: 2C mouse CD8+ T cells, at 7 µM, stronger effect = lower value; double positive events: measured here: CD8+/vesicle+ event percentage
[7] = biological target: Integrin beta-1 (Homo sapiens) + Integrin alpha-4 (Homo sapiens) (UniProt P13612+P05556); assay: inhibition of HUTS-21 binding to VLA-4, pilot screen, VLA-4 allosteric modulator project, U937 cells, HUTS-21 mAb, flow cytometry, validation set (AID 2674;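 active means inhibition above 50%, about 3 SD of the validation set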;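 further: antibody binding induced by the VLA-4 ligand LDV present at three times its Kd; 0% = LDV ligand with antibody and no compound and 100% = antibody without LDV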); settings: HUTS-21 LIBS mAb binding, at 6.7 µM, stronger effect = higher value, binding induced by LDV ligand
[8] = superoxide lowering in aged yeast cells, pilot screen, validation compound set (AID 2706;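 active means superoxide response below 65% of plate, a cut near 3 SD across the whole screen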;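 further: yeast exposed to compound for one week at 30 degrees C before staining; 100% = mean of all compound wells on the same plate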); settings: S. cerevisiae aging, superoxide DHE fluorescence; at 10 µM; stronger effect = lower value
[9] = biological target: Beta-adrenergic receptor kinase 1 (Homo sapiens) (UniProt P25098); assay: GRK2 binders displacing RNA aptamer, biochemical, validation, human GRK2, bead flow cytometry (AID 488806;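 active means aptamer binding inhibition above 30%, about 3 SD of noise from non-fluorescent compounds; inactive means inhibition at or below 30%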); settings: bead-bound GRK2, FAM-aptamer displacement, at 10 µM, stronger effect = higher value
[10] = biological target: Beta-2 adrenergic receptor (Homo sapiens) (UniProt P07550); assay: beta2AR agonists driving receptor internalization, pilot screen, cell-based, FAP fluorogen, flow cytometry, validation set (AID 504459;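 active means percent response above 42, roughly 3 SD of non-fluorescent test compounds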;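 further: agonist-driven loss of surface beta2AR via internalization measured by FAP dye flow cytometry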); settings: Am2.2-beta2AR cells, FAP surface receptor flow cytometry; at 10 µM; stronger effect = higher value
[11] = biological target: AP-2 complex subunit beta (Homo sapiens) (UniProt P63010); assay: inhibitors of arrestin peptide binding to AP2, pilot screen, biochemical, validation set, GST-AP2 beads, flow cytometry (AID 504541;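 active means inhibition above 54%, about 3 SD of non-fluorescent compounds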;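 further: AP2 carries R879A mutation and is captured from E. coli lysate; bead-bound FITC arrestin peptide fluorescence measuring arrestin peptide binding to AP2; 0% = DMSO wells and 100% = excess unlabeled arrestin peptide control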); settings: FITC arrestin peptide, at 10 µM, stronger effect = higher value, AP2 beta2 appendage fragment, R879A mutant
[12] = yeast V-ATPase proton transport modulators, S. cerevisiae, pHLuorin, HTS validation (AID 504600);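 further: plate controls were DMSO for no effect and reference compound for full effect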; settings: S. cerevisiae pHLuorin cytosolic pH, at 10 µM, stronger effect = higher value
[13] = test system: anti-desmoglein-3 scFv antibody binding to human DSG3; assay: inhibitors of anti-DSG3 scFv binding to DSG3, pilot screen, biochemical, validation compound set, bead-based, flow cytometry (AID 588368;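 active means binding below the plate cutoff, the plate median minus 3 SD, with a reading above zero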;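 further: signal is the median channel fluorescence of bead-bound GFP antibody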); settings: Protein G beads, DSG3-Fc, scFv-GFP binding, at 10 µM, stronger effect = lower value
[14] = inhibitors of fungal efflux pumps CDR1, CDR2, MDR1, pilot screen, validation compound set, multiplex, phenotypic (AID 588506;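 active means efflux inhibition above 0.42, the validation set average plus 4 SD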;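 further: Nile Red retained in cells so higher fluorescence means more efflux inhibition; 0 = negative control wells and 1 = enniatin B 25 µM full block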); settings: S. cerevisiae pump-expressing triplex, Nile Red efflux flow cytometry; at 10 µM; stronger effect = higher value; the pumps come from Candida albicans
[15] = biological target: ATP-binding cassette sub-family B member 6 (Homo sapiens) (UniProt Q9NP58); assay: ABCB6 transporter inhibitors, pilot screen, K562-ABCB6 cells, flow cytometry, validation set (AID 588550;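 active means inhibition above the screen-wide mean plus 3 SD, about 51%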;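 further: 0% = DMSO wells and 100% = benzethonium chloride 70 µM positive control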); settings: K562-ABCB6 porphyrin accumulation, 1 h, at 10 µM, stronger effect = higher value
[16] = promoters of myeloid differentiation in arrested cells, primary screen, cell-based, GFP/MAC1 double positive, flow cytometry, validation set (AID 588685;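 active means differentiation response of at least 50%, scaled between solvent and reference control, from cells with both markers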;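 further: compound exposure lasts four days before antibody staining and flow analysis; 0% = DMSO wells and 100% = 5 µM fulvestrant positive control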); settings: ER-HoxA9 marrow cells, stronger effect = higher value, normalized: vehicle 0, fulvestrant 100

Sequence of Beta-2 adrenergic receptor (Homo sapiens) (P07550 whole entry, looked up): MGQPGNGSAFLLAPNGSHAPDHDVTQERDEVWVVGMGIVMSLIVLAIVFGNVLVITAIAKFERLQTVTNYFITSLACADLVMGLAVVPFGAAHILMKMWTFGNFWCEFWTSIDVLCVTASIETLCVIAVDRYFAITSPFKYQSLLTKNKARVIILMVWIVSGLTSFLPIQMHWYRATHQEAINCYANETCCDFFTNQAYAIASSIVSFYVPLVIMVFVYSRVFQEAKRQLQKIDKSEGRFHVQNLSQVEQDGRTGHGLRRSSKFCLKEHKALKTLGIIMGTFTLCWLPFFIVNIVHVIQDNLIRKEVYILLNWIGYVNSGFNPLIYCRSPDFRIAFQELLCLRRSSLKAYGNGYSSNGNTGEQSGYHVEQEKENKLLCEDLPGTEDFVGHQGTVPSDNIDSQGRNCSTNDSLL
Sequence of AP-2 complex subunit beta (Homo sapiens) (P63010 whole entry, looked up, the tested form may be a part, one chain of several): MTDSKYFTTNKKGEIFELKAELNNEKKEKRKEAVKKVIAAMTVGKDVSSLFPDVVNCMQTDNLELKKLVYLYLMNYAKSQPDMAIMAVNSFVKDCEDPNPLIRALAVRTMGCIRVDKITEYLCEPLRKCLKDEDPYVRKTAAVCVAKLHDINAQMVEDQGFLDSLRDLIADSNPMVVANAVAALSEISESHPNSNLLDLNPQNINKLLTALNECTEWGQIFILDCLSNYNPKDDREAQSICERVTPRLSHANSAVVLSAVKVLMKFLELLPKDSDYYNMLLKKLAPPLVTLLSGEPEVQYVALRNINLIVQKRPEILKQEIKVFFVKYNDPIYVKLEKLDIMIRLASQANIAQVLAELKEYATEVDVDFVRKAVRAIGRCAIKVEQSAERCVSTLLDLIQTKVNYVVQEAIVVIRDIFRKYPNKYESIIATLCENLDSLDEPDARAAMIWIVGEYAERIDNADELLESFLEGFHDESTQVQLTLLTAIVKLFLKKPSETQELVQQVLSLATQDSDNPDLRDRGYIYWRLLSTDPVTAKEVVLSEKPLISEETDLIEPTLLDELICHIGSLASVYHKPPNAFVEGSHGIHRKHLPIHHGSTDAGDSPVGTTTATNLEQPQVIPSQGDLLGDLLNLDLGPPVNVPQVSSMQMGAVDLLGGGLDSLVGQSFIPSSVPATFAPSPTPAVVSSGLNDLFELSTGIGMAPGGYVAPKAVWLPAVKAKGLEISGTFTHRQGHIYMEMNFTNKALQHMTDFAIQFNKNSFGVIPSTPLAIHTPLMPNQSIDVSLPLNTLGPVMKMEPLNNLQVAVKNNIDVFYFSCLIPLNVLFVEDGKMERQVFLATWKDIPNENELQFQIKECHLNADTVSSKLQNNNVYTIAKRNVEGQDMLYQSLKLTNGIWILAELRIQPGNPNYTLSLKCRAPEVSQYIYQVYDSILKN
Sequence of Beta-adrenergic receptor kinase 1 (Homo sapiens) (P25098 whole entry, looked up): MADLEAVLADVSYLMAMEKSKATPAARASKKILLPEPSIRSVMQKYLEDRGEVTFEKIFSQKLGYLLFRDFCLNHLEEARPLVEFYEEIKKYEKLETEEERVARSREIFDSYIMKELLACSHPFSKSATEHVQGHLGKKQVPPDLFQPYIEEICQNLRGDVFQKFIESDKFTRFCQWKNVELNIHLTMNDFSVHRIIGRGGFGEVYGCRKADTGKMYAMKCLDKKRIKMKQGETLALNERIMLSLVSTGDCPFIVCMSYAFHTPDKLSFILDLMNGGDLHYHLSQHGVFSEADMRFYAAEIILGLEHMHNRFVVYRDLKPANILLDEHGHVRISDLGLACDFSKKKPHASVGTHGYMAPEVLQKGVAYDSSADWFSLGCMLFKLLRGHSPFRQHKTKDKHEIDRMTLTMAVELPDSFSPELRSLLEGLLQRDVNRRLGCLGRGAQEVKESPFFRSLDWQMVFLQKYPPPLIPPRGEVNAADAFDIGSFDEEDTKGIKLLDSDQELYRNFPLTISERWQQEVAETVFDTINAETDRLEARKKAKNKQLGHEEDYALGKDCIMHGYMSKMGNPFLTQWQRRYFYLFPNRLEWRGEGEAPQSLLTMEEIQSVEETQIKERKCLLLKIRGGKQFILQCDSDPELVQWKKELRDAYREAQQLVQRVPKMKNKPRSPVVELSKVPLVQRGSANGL
Sequence of Integrin beta-1 (Homo sapiens) + Integrin alpha-4 (Homo sapiens) (P05556 whole entry, looked up): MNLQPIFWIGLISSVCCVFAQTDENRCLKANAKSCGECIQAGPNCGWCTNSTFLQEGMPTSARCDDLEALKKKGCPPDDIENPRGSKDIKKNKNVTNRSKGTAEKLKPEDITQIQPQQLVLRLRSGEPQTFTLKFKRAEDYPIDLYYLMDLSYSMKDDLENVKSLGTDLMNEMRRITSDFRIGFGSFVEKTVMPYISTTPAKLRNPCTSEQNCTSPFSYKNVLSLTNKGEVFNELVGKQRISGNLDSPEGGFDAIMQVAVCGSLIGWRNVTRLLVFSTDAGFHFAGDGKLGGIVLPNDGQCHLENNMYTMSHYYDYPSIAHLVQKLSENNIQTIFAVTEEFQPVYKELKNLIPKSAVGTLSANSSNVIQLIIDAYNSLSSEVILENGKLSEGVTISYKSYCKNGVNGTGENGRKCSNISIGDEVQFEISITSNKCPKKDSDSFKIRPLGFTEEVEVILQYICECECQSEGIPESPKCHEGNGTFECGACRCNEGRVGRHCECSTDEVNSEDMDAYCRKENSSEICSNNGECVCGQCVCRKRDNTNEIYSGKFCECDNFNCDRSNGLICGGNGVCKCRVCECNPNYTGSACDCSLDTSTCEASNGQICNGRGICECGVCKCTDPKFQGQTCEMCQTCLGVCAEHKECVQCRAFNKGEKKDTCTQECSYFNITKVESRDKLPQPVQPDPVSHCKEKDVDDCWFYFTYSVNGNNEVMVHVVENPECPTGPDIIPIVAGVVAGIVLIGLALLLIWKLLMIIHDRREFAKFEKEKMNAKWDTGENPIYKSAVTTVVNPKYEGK
Sequence of Integrin beta-1 (Homo sapiens) + Integrin alpha-4 (Homo sapiens) (P13612 whole entry, looked up): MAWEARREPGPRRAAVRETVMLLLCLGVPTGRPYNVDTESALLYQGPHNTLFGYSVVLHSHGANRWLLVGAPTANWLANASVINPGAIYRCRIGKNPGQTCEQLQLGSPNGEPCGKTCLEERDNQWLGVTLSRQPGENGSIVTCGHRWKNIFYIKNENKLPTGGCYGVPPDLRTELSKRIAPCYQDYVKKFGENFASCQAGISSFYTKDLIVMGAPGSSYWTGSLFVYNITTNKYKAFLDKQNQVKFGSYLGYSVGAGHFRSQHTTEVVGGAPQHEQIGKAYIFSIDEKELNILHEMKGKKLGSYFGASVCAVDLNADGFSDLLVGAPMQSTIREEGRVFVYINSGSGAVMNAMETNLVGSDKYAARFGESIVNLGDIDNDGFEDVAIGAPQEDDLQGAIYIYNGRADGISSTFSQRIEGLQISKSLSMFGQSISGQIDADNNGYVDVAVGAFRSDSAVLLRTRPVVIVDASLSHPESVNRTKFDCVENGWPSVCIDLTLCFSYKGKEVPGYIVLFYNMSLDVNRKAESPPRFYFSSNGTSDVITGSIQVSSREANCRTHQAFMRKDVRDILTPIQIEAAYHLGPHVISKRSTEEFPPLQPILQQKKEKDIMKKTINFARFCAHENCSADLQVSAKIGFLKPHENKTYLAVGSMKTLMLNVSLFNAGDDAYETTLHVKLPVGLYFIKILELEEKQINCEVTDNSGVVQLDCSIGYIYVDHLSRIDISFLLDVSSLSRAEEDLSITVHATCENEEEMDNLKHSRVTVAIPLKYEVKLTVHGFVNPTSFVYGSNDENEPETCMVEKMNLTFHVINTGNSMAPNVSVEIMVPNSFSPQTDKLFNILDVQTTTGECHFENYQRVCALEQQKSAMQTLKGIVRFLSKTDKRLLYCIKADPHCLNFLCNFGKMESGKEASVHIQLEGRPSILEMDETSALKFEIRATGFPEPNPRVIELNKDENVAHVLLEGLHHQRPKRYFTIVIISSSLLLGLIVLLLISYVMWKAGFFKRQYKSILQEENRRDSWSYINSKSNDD
Sequence of ATP-binding cassette sub-family B member 6 (Homo sapiens) (Q9NP58 whole entry, looked up): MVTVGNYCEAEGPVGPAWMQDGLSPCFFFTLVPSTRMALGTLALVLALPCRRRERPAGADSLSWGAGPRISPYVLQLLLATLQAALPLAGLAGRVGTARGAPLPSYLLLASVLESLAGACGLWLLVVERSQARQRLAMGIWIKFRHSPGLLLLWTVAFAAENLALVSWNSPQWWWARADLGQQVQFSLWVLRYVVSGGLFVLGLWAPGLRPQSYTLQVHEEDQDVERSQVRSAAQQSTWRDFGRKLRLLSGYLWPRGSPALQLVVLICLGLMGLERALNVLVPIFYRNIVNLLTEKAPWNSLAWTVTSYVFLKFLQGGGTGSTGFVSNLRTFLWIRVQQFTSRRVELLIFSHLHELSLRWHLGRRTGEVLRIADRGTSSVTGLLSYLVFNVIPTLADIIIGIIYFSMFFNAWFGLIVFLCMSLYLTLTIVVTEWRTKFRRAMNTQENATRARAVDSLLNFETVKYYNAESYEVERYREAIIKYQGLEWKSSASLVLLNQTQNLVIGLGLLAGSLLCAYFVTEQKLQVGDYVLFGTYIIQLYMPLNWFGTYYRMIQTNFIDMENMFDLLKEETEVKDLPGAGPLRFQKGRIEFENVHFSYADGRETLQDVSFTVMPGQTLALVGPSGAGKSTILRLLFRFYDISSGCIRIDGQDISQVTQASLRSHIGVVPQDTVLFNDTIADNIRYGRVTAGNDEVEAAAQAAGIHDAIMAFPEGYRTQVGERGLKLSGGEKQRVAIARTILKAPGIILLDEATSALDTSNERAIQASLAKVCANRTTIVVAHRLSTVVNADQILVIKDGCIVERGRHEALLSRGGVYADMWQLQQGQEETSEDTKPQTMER

CC(C)(C)OC(=O)NCCC(=O)Oc1ccc2ccc(=O)oc2c1
inactive: percent of DMSO control GFP [1] 100% | GFP response vs DMSO [2] 91.9% | percent response of DMSO control [3] 98.6% | GFP response vs DMSO [4] 76% | GFP response, % of DMSO [5] 84% | vesicle binding response [6] 238% | inhibition [7] -1.79% | superoxide response (% of plate) [8] 101% | aptamer binding inhibition [9] 4% | response [10] 7.52% | inhibition [11] 17.2% | response [12] 7.71% | binding (% of control) [13] 101% | efflux inhibition (fraction of control) [14] 0.05 | inhibition [15] 3% | differentiation response [16] -12%
56.1%: double positive events [6]

COC(=O)c1cc(Br)c(=O)n(CCc2ccc(O)cc2)c1
inactive: percent of DMSO control GFP [1] 95.2% | GFP response vs DMSO [2] 109% | percent response of DMSO control [3] 93.9% | GFP response vs DMSO [4] 123% | GFP response, % of DMSO [5] 99.7% | vesicle binding response [6] 234% | inhibition [7] 6.4% | superoxide response (% of plate) [8] 103% | aptamer binding inhibition [9] 5% | response [10] -13.9% | inhibition [11] 4.99% | response [12] -0.03% | binding (% of control) [13] 96.8% | efflux inhibition (fraction of control) [14] -0.17 | inhibition [15] 8% | differentiation response [16] -10.4%
57.8%: double positive events [6]

Nc1ccc(-c2nc3ncccc3o2)c(Cl)c1
inactive: percent of DMSO control GFP [1] 97.8% | GFP response vs DMSO [2] 103% | percent response of DMSO control [3] 97.7% | GFP response vs DMSO [4] 112% | GFP response, % of DMSO [5] 98.6% | vesicle binding response [6] 243% | inhibition [7] -15.4% | superoxide response (% of plate) [8] 118% | aptamer binding inhibition [9] 0% | response [10] 0.9% | inhibition [11] -5.26% | binding (% of control) [13] 103% | efflux inhibition (fraction of control) [14] 0.15 | inhibition [15] 6% | differentiation response [16] 4%
active: response [12] 61.4%
56.7%: double positive events [6]

CC(=O)C1=C(Nc2ccc(C)cc2)CC(C)(O)C(C(C)=O)C1c1ccco1 (configuration not stated)
66.9%: double positive events [6]
inactive: percent of DMSO control GFP [1] 105% | GFP response vs DMSO [2] 104% | percent response of DMSO control [3] 93.1% | GFP response vs DMSO [4] 96.6% | GFP response, % of DMSO [5] 97.2% | vesicle binding response [6] 223% | inhibition [7] -9.79% | superoxide response (% of plate) [8] 103% | aptamer binding inhibition [9] 5% | response [10] 0.66% | inhibition [11] 36.9% | response [12] -0.29% | binding (% of control) [13] 105% | efflux inhibition (fraction of control) [14] 0.3 | inhibition [15] -19% | differentiation response [16] 14.9%

COc1cc2c(cc1OC)C(c1ccc(-c3cc(Cl)ccc3Cl)o1)=NCC2
inactive: percent of DMSO control GFP [1] 102% | GFP response vs DMSO [2] 109% | percent response of DMSO control [3] 101% | GFP response vs DMSO [4] 75.2% | GFP response, % of DMSO [5] 79.3% | vesicle binding response [6] 228% | inhibition [7] -53.7% | superoxide response (% of plate) [8] 97.5% | aptamer binding inhibition [9] 5% | inhibition [11] 17.6% | response [12] 2.96% | binding (% of control) [13] 101% | efflux inhibition (fraction of control) [14] 0.3 | inhibition [15] 3% | differentiation response [16] -26.4%
active: response [10] 60.6%
59.5%: double positive events [6]

CC(=O)N(C(C)=O)c1nc2nc(C)cc(C)n2n1
67.9%: double positive events [6]
inactive: percent of DMSO control GFP [1] 94.6% | GFP response vs DMSO [2] 133% | percent response of DMSO control [3] 110% | GFP response vs DMSO [4] 86.4% | GFP response, % of DMSO [5] 107% | vesicle binding response [6] 236% | inhibition [7] 0.64% | superoxide response (% of plate) [8] 98.5% | aptamer binding inhibition [9] 6% | response [10] -13.9% | inhibition [11] -10.8% | response [12] -0.39% | binding (% of control) [13] 102% | efflux inhibition (fraction of control) [14] -0.13 | inhibition [15] 11% | differentiation response [16] -6.55%

Reference: PubChem BioAssay
